# Reference: the supplement of paper PMC10127200
# Counter-ions that a name gives are not always drawn.
# Test system: HEPG2
# Assay: Euclidean distance of Cell Painting phenotypic profile (signed KS, 77 features) to DMSO centroid (dimensionless distance); 5 or 10 uM (library dependent); higher = stronger phenotypic change vs DMSO (phenoactivity)
# Details: 48 h
# Method in brief: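 Harmony extracted 77 features from 20X confocal images (9 fields/well) of stained cells, scoring each as a signed Kolmogorov-Smirnov statistic against same-plate vehicle wells. The cells, five cancer lines and a healthy fibroblast line, had received library compounds for 48 h at 10 or 5 uM depending on library, with 0.1% DMSO final. Phenoactivity is the Euclidean distance from each plate-position-corrected, correlation-weighted, top-dose replicate-averaged profile to the median vehicle profile.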
row,Compound,Euclidean distance
1,CCN1CCN(Cc2ccc(Nc3ncc(F)c(-c4cc(F)c5nc(C)n(C(C)C)c5c4)n3)nc2)CC1 [Abemaciclib],3.81
2,O=c1c(-n2ccnn2)c[nH]n1-c1cc(N2CCOCC2)ncn1 [Molidustat (BAY 85-3934)],0.627
3,O=c1ccn([C@@H]2O[C@H](CO)[C@@H](O)[C@H]2O)c(=O)[nH]1 [Uridine],1.9
4,CN1CCN(C2=Nc3cc(Cl)ccc3Nc3ccccc32)CC1 [Clozapine],1.03
5,C[C@@H]1COCCN1c1cc(C2([S@](C)(=N)=O)CC2)nc(-c2cc[nH]c3nccc2-3)n1,2.29
6,CCCC(=O)O[C@]1(C(=O)COC(C)=O)CC[C@H]2[C@@H]3C[C@H](F)C4=CC(=O)C=C[C@]4(C)[C@@]3(F)[C@@H](O)C[C@@]21C [Difluprednate],0.695
7,CCCNCC(O)COc1ccccc1C(=O)CCc1ccccc1 (configuration not stated) [Propafenone HCl],0.85
8,CN1CCN(CC/C=C2/c3ccccc3Sc3ccc(S(=O)(=O)N(C)C)cc32)CC1 [Thiothixene],3.3
9,Cc1cn(-c2cc(NC(=O)c3ccc(C)c(Nc4nccc(-c5cccnc5)n4)c3)cc(C(F)(F)F)c2)cn1 [Nilotinib (AMN-107)],1.09
10,COc1ccc(-c2cc3c(C)nc(N)nc3n([C@H]3CC[C@H](OCCO)CC3)c2=O)cn1,2.12
11,C[C@]1(COc2ccc(N3CCC(Oc4ccc(OC(F)(F)F)cc4)CC3)cc2)Cn2cc([N+](=O)[O-])nc2O1 [Delamanid],0.492
12,Cc1cc2c(cc1CC(=O)c1sccc1S(=O)(=O)Nc1onc(C)c1Cl)OCO2 [Sitaxentan sodium],0.95
